Laboratory results published in PubChem BioAssay (NCI).
About 79,000 compounds went through this panel and 15% of them were active in at least one assay; those are over-represented in the sample as a whole. Calls of active or inactive are those of the source. Cut-off read from the data, not from the text of the source: active = growth inhibition above about 70%; inactive = the rest.

Columns and labels:
[1] = NCI Yeast Anticancer Drug Screen. Data for the rad50 strain (AID 155);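 note: 0% = growth of vehicle-only cultures of the same strain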; conditions: S. cerevisiae rad50 strain growth inhibition, stronger effect = higher value
How it was run: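 Cells are treated with compound, grown, and their growth is then scored against vehicle-only cultures of the same repair-deficient yeast strain.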

[2] = NCI Yeast Anticancer Drug Screen. Data for the mec2-1 strain (AID 157); conditions: S. cerevisiae mec2-1 strain, stronger effect = higher value
How it was run: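 Each compound was tested on mec2-1 yeast, a strain altered in DNA damage repair or cell cycle control. Growth inhibition is reported relative to vehicle.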

[3] = NCI Yeast Anticancer Drug Screen. Data for the sgs1 mgt1 strain (AID 161);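 note: 0% = growth of cultures given vehicle only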; conditions: S. cerevisiae sgs1 mgt1 strain, stronger effect = higher value
How it was run: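 Mutant yeast exposed to compound; growth scored against vehicle-only wells.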

[4] = NCI Yeast Anticancer Drug Screen. Data for the cln2 rad14 strain (AID 165);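 note: 0% = growth equal to vehicle treated cultures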; conditions: S. cerevisiae cln2 rad14 strain, stronger effect = higher value
How it was run: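 Test compounds were added to cln2 rad14 yeast cultures; inhibition of growth was then determined by comparison with vehicle treatment.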

[5] = NCI Yeast Anticancer Drug Screen. Data for the bub3 strain (AID 167); conditions: S. cerevisiae bub3 mutant strain, stronger effect = higher value
How it was run: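 Part of a panel of yeast mutants defective in DNA damage repair or cell cycle regulation. Each strain is grown with compound, and inhibition is calculated relative to solvent-treated cultures.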

[6] = NCI Yeast Anticancer Drug Screen. Data for the mlh1 rad18 strain (AID 175); conditions: S. cerevisiae mlh1 rad18 strain growth inhibition, stronger effect = higher value
How it was run: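 Inhibition values reflect reduced growth of mutant yeast versus vehicle-treated controls following compound exposure; the mutations affect DNA damage repair.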

[7] = at 5.0 µM (retest, dose inferred, filed as 0.5)
[8] = at 50.0 µM (retest, dose inferred, filed as 5.0)

Measured: growth inhibition

CN(C)CCCNc1cc(O)c2c(c1O)C(=O)c1ccccc1C2=O
inactive: [1]; [7] 22% | [2]; [7] 18% | [3]; [7] 26% | [4]; [7] -16% | [5]; [7] 13% | [6]; [7] 16%
active: [1]; [8] 98% | [1]; at 50.0 µM 99.2% | [2]; [8] 94% | [2]; at 50.0 µM 97.6% | [3]; [8] 96% | [3]; at 50.0 µM 98.3% | [4]; [8] 94% | [4]; at 50.0 µM 94.8% | [5]; [8] 97% | [5]; at 50.0 µM 98.3% | [6]; [8] 98% | [6]; at 50.0 µM 99%

O=C1C(=O)C(Cc2ccccc2)(c2ccccc2)C(=O)N1c1ccccc1 (configuration not stated)
inactive: [1]; [7] 0% | [1]; [8] 42% | [1]; at 50.0 µM 68.2% | [2]; [7] -3% | [2]; [8] 59% | [2]; at 50.0 µM 6.25% | [3]; [7] -2% | [3]; at 50.0 µM 54.6% | [4]; [7] 3% | [4]; [8] 22% | [4]; at 50.0 µM -9.8% | [5]; [7] -1% | [5]; [8] 52% | [5]; at 50.0 µM 10.3% | [6]; [7] 1% | [6]; [8] 62% | [6]; at 50.0 µM 40.4%
active: [3]; [8] 70%

O=c1[nH]c2c([N+](=O)[O-])cc(Cl)cc2nc1/C=C(\O)c1ccc2ccccc2c1
active: [1]; [8] 95% | [1]; at 50.0 µM 74.3% | [2]; [8] 98% | [2]; at 50.0 µM 72.9% | [3]; [8] 95% | [3]; at 50.0 µM 90.1% | [4]; [8] 94% | [5]; [8] 97% | [5]; at 50.0 µM 70% | [6]; [8] 96% | [6]; at 50.0 µM 71.5%
inactive: [1]; [7] -4% | [2]; [7] 7% | [3]; [7] -8% | [4]; [7] 6% | [4]; at 50.0 µM 49.1% | [5]; [7] -9% | [6]; [7] 25%

Cc1c(C[n+]2cc3ccccc3cc2/C=N/O)ccc2ccccc12
inactive: [1]; [7] 1% | [1]; [8] 31% | [1]; at 50.0 µM 19.1% | [2]; [7] 3% | [2]; [8] 39% | [2]; at 50.0 µM 10.1% | [3]; [7] 2% | [3]; [8] 31% | [3]; at 50.0 µM 5.5% | [4]; [7] -2% | [4]; [8] -6% | [4]; at 50.0 µM -3.1% | [5]; [7] 1% | [5]; [8] 19% | [6]; [7] 1% | [6]; [8] 37% | [6]; at 50.0 µM 16.8%
active: [5]; at 50.0 µM 97.2%

Cc1cccc2c(CC(=O)O)c[nH]c12
active: [1]; [8] 98% | [1]; at 50.0 µM 99.2% | [2]; [7] 76% | [2]; [8] 99% | [2]; at 50.0 µM 99.5% | [3]; [8] 99% | [3]; at 50.0 µM 99.6% | [4]; [7] 73% | [4]; [8] 99% | [4]; at 50.0 µM 99.2% | [5]; [7] 93% | [5]; [8] 97% | [5]; at 50.0 µM 99.4% | [6]; [7] 92% | [6]; [8] 98% | [6]; at 50.0 µM 99.3%
inactive: [1]; [7] 60% | [3]; [7] 67%

ClC1(Cl)c2ccccc2-c2ccccc21
inactive: [1]; [7] -147% | [1]; [8] -36% | [1]; at 50.0 µM 7.55% | [2]; [7] -51% | [2]; [8] -40% | [2]; at 50.0 µM -4.1% | [3]; [7] -59% | [3]; [8] -49% | [3]; at 50.0 µM -7.05% | [4]; [7] -55% | [4]; [8] -54% | [4]; at 50.0 µM 43.4% | [5]; [7] -67% | [5]; [8] -55% | [5]; at 50.0 µM -21% | [6]; [7] -115% | [6]; [8] -79% | [6]; at 50.0 µM -2.85%

Clc1ccccc1NN(Cc1ccccn1)c1ccccc1Cl
inactive: [1]; [7] 16% | [1]; [8] 54% | [2]; [7] -6% | [2]; [8] 32% | [2]; at 50.0 µM 58.7% | [3]; [7] 8% | [3]; [8] 69% | [3]; at 50.0 µM 58.9% | [4]; [7] -14% | [4]; [8] 50% | [4]; at 50.0 µM 57% | [5]; [7] 28% | [6]; [7] 3% | [6]; [8] 59%
active: [1]; at 50.0 µM 76.5% | [5]; [8] 77% | [5]; at 50.0 µM 88.4% | [6]; at 50.0 µM 71.2%

Oc1c(Cl)c(Cl)c2ncccc2c1Cl
inactive: [1]; [7] 14% | [1]; [8] 13% | [1]; at 50.0 µM 55.8% | [2]; [7] 10% | [2]; [8] 13% | [2]; at 50.0 µM -8.8% | [3]; [7] 11% | [3]; [8] 15% | [3]; at 50.0 µM 49% | [4]; [7] 4% | [4]; [8] 5% | [4]; at 50.0 µM -26.4% | [5]; [7] 5% | [5]; [8] 37% | [5]; at 50.0 µM 48.6% | [6]; [7] 7% | [6]; [8] 12% | [6]; at 50.0 µM 45.5%

c1ccc2c(CCc3ccncc3)c[nH]c2c1
inactive: [1]; [7] 2% | [1]; at 50.0 µM 46.8% | [2]; [7] -4% | [2]; [8] 59% | [2]; at 50.0 µM 45.1% | [3]; [7] 11% | [3]; at 50.0 µM 50.1% | [4]; [7] -13% | [4]; [8] 69% | [4]; at 50.0 µM 6.25% | [5]; [7] -10% | [5]; at 50.0 µM 4.8% | [6]; [7] -13% | [6]; [8] 65% | [6]; at 50.0 µM 57.5%
active: [1]; [8] 78% | [3]; [8] 82% | [5]; [8] 75%
